# Measurements from PubChem BioAssay.
# Activity calls are given as the source filed them.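 Rule for the calls: active = mean inhibition above 46.5%, the solvent-only control mean plus 3 SD; inactive = the rest.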
# Molecular target: Nuclear receptor coactivator 2 (Homo sapiens) (UniProt Q15596)
# Test: inhibition of GAL4-SRC2 driven luciferase expression – cell-based, luminescence, HEK293, triplicate, confirmation (AID 652008);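 note: 0% = DMSO-treated cells and 100% = Gossypol at 36 µM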
# Settings: HEK293 GAL4-SRC2 luciferase reporter, at 8.9 µM, hits give high values
# Nuclear receptor coactivator 2 (Homo sapiens), sequence (Q15596 whole entry, looked up, the tested form may be a part): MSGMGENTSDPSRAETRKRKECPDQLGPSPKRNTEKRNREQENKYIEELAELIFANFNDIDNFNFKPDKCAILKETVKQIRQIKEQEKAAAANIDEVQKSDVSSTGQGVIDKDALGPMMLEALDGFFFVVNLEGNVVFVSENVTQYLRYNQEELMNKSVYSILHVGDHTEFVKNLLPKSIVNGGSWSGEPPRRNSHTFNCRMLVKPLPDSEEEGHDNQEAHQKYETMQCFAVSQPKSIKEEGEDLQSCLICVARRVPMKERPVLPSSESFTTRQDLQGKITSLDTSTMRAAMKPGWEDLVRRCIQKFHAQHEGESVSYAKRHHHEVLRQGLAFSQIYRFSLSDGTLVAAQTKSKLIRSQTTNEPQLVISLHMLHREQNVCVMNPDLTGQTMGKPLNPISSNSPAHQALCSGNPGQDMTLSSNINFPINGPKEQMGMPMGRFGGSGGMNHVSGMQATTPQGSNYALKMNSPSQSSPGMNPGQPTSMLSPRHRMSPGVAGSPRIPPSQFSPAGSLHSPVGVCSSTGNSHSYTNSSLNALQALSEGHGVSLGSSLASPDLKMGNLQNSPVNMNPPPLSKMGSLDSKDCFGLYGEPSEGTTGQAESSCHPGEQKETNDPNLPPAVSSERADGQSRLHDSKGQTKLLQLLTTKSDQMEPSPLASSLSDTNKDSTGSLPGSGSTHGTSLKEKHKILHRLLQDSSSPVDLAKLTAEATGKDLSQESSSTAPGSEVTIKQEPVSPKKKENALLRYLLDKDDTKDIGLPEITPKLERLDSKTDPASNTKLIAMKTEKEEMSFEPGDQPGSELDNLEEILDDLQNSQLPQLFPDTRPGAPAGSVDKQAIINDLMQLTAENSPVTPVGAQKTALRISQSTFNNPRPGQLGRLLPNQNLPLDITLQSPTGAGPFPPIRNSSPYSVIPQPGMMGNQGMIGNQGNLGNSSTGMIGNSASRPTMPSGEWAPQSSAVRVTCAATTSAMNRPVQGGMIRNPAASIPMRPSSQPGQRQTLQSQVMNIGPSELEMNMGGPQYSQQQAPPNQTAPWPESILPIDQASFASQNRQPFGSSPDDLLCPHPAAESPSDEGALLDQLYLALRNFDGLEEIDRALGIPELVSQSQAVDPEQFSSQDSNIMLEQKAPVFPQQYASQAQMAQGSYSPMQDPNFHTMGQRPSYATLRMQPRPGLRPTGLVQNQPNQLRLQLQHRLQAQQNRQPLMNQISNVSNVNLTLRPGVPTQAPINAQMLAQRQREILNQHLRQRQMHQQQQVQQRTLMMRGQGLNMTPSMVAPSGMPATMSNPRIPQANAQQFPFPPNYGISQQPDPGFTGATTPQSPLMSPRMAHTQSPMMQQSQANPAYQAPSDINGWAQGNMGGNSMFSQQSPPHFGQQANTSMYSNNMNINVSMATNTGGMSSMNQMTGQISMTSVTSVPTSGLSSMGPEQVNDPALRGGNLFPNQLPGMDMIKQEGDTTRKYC
row,SMILES,inhibition
1,CC1CCCCC12NC(=O)N(CC(=O)Nc1ccc(OC(F)F)cc1)C2=O (stereo not given),-11.2% (inactive)
2,O=C(Nc1ccccc1)C1=C(c2ccccc2)S(=O)(=O)CCS1(=O)=O,90.1% (active)
3,COCCn1c(-c2ccc(Br)cc2)csc1=Nc1cccnc1,20.4% (inactive)
4,CC(C)c1ccc(/C=C/C(=O)N2CCCCCC2)cc1,-26% (inactive)
5,COc1cccc(NC(=O)N2CCc3nc(Nc4ccc(C(C)C)cc4)ncc3C2)c1,7.35% (inactive)
6,COc1ccc(C(=O)NCCNc2nc3cc(C)cc(C)c3cc2C#N)c(OC)c1,86.2% (active)
7,Cc1cc(C(=O)C(C)OC(=O)c2ccc(NC(=O)CC#N)cc2)c(C)n1-c1ccccc1 (stereo not given),26.3% (inactive)
8,O=C(COC(=O)c1cccc(F)c1)Nc1cccc(S(=O)(=O)N2CCCCC2)c1,2.48% (inactive)
9,Cc1cnc(NC(=O)COc2ccccc2Cl)s1,18.8% (inactive)
10,O=C(c1c(F)cccc1F)N1CCN(S(=O)(=O)c2ccc3c(c2)OCCO3)CC1,23.6% (inactive)
11,CCOC(=O)c1c(NC(=O)c2cnn3c2NC(c2cccc(OC)c2)CC3C(F)(F)F)sc2c1CCCC2 (stereo not given),-21.9% (inactive)
12,N#Cc1c(NC(=O)CSc2ncn[nH]2)sc2c1CCCC2,88.2% (active)
13,CCOC(=O)C1=C(COC(=O)CCOc2cc(C)ccc2C)NC(=O)NC1C (stereo not given),-29.2% (inactive)
14,CCOC(=O)[C@H]1[C@H]2COc3ccc(Br)cc3[C@@H]2N2C(=O)CN(Cc3ccco3)C(=O)[C@@]12C,-14.4% (inactive)
15,CSC1=C(C#N)C(c2ccc3c(c2)OCO3)C2=C(CCCC2=O)N1 (stereo not given),-1.64% (inactive)
16,Nc1ccc(C(=O)n2c3ccccc3c3ccccc32)cc1,17.5% (inactive)
17,O=C(NCCCN1CCOCC1)c1ccc(CNS(=O)(=O)c2ccc(Br)cc2)cc1,19.1% (inactive)
18,Cc1ccc(S(=O)(=O)C[C@@H]2OC[C@H](C)N2S(=O)(=O)c2ccc(C)cc2)cc1,-6.07% (inactive)
19,CN1CCC(=NNc2ncnc3sc4c(c23)CCCC4)CC1,-19.6% (inactive)
20,C=CCc1c(C)nc(SC(C)C)[nH]c1=O,-25.4% (inactive)

row,SMILES,inhibition
1,CCOn1c(=O)c[n+]([O-])c2ccccc21,-6.65% (inactive)
2,O=S(=O)(c1ccccc1)N1CCC(O)(CSc2ccc(F)cc2)CC1,13.4% (inactive)
3,Nc1ccc2oc(-c3cccc4ccccc34)nc2c1,48.8% (active)
4,CSc1nnc(NC(=O)c2nc(S(=O)(=O)Cc3cccc(C)c3)ncc2Cl)s1,73.1% (active)
5,Cc1cc(C)nc(NC(=O)c2c(F)c(F)c(F)c(C(=O)Nc3cc(C)cc(C)n3)c2F)c1,48.3% (active)
6,COc1ccc(CN2C[C@H](COCc3ccccc3)Oc3cccc(N4CCCC4)c3S2(=O)=O)cc1,-6.23% (inactive)
7,Cc1ccc(N(C(=O)CCl)C(C(=O)NC2CCCCC2)c2cccnc2)cc1C (stereo not given),61.7% (active)
8,COC(=O)c1c(NC(=O)CCCC(=O)O)sc2c1CCCCC2,53.8% (active)
9,Cc1ccc(-c2noc(CCC(=O)NCCN3CCN(Cc4ccccc4)CC3)n2)cc1,41.6% (inactive)
10,COc1cccc(/C=C2\SC(=S)N(CCCC(=O)N3CCCCC3CCO)C2=O)c1 (stereo not given),52.2% (active)
11,Cc1c(C=O)n(C)n(-c2ccccc2)c1=O,2.35% (inactive)
12,COc1cc(NC(=O)c2cccs2)c(C(=O)OCC(=O)c2cc(C)n(-c3ccccc3)c2C)cc1OC,67% (active)
13,COc1cccc(NC(=O)Nc2nnc(CC(=O)NCc3ccccc3)s2)c1,24.5% (inactive)
14,CC(C)c1ccccc1NC(=O)COC(=O)CCN1C(=O)/C(=C\C=C\c2ccccc2)SC1=S,77.6% (active)
15,COc1ccc(-c2cc(C(=O)O)c(C)o2)cc1OC,-11.1% (inactive)
16,CCN(CC)S(=O)(=O)c1ccc(Cl)c(NC(=O)COc2ccc(OC)cc2[N+](=O)[O-])c1,-28.8% (inactive)
17,CC(=O)N(CCc1ccccc1)c1ccc2c(c1)C1CC2CCN1C(=O)OCc1ccccc1 (stereo not given),18.6% (inactive)
18,Nc1nc(-c2ccccc2)c(N=Nc2cccnc2)s1,11.2% (inactive)
19,COc1ccccc1N(CC(=O)N/N=C(\C)c1ccccc1O)S(=O)(=O)c1ccc(C)cc1,25.4% (inactive)
20,Cc1cc(N2CCOCC2)c2c(N)cc(C)c(C)c2n1,-11.2% (inactive)
